Laboratory results taken from paper PMC11062922 (Nature Chemical Biology, 2023).
Where two headings read alike, the source gives them in different places.

Experiments:
AAK1 = system: AAK1; parameters: species or system human, MV4-11 + K-562 + COLO205 + SK-N-BE2 + OVCAR-8; details: read-out: apparent Kd, n = 1
CLK1 = system: CLK1; parameters: species or system human, MV4-11 + K-562 + COLO205 + SK-N-BE2 + OVCAR-8; details: read-out: apparent Kd, compound concentrations: 100 nM and 1000 nM (sheet 'Samples'), n = 1
CLK4 = system: CLK4; parameters: species or system human, MV4-11 + K-562 + COLO205 + SK-N-BE2 + OVCAR-8; details: read-out: apparent Kd, compound concentrations: 100 nM and 1000 nM (sheet 'Samples'), n = 1
CSNK2A1;CSNK2A3 = system: CSNK2A1;CSNK2A3; parameters: species or system human, MV4-11 + K-562 + COLO205 + SK-N-BE2 + OVCAR-8; details: read-out: apparent Kd, n = 1
CSNK2A2 = system: CSNK2A2; parameters: species or system human, MV4-11 + K-562 + COLO205 + SK-N-BE2 + OVCAR-8; details: read-out: apparent Kd, compound concentrations: 100 nM and 1000 nM (sheet 'Samples'), n = 1
Q6ZSR9 = Q6ZSR9 (human, UniProt Q6ZSR9); parameters: species or system MV4-11 + K-562 + COLO205 + SK-N-BE2 + OVCAR-8; details: read-out: apparent Kd, n = 1
Q6ZSR9, sequence (Q6ZSR9 whole entry, looked up): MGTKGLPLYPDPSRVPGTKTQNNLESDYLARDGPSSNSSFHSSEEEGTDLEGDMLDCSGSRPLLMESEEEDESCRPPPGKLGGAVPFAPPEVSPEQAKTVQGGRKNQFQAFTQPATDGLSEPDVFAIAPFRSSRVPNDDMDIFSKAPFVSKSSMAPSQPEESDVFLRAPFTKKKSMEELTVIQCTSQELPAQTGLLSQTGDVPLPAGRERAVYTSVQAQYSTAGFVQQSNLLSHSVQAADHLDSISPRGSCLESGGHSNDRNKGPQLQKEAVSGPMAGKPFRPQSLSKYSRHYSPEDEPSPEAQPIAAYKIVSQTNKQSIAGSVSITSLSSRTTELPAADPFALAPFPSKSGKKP

RET = system: RET; parameters: species or system human, MV4-11 + K-562 + COLO205 + SK-N-BE2 + OVCAR-8; details: read-out: apparent Kd; compound concentrations:100 nM and 1000 nM (sheet 'Samples'); n = 1
RIPK3 = system: RIPK3; parameters: species or system human, MV4-11 + K-562 + COLO205 + SK-N-BE2 + OVCAR-8; details: read-out: apparent Kd; compound concentrations:100 nM and 1000 nM (sheet 'Samples'); n = 1
TNK1 = system: TNK1; parameters: species or system human, MV4-11 + K-562 + COLO205 + SK-N-BE2 + OVCAR-8; details: read-out: apparent Kd; compound concentrations:100 nM and 1000 nM (sheet 'Samples'); n = 1
YES1 = system: YES1; parameters: species or system human, MV4-11 + K-562 + COLO205 + SK-N-BE2 + OVCAR-8; details: read-out: apparent Kd; compound concentrations:100 nM and 1000 nM (sheet 'Samples'); n = 1
RIPK2 = system: RIPK2; parameters: species or system human, MV4-11 + K-562 + COLO205 + SK-N-BE2 + OVCAR-8; details: read-out: apparent Kd; compound concentrations: 100 nM and 1000 nM (sheet 'Samples'), CATDS: 7.9715899202970897E-2; n = 1
FYN = system: FYN; parameters: species or system human, MV4-11 + K-562 + COLO205 + SK-N-BE2 + OVCAR-8; details: read-out: apparent Kd; compound concentrations:100 nM and 1000 nM (sheet 'Samples'); n = 1
LCK = system: LCK; parameters: species or system human, MV4-11 + K-562 + COLO205 + SK-N-BE2 + OVCAR-8; details: read-out: apparent Kd; compound concentrations:100 nM and 1000 nM (sheet 'Samples'); n = 1
[1] = compound concentrations:100 nM and 1000 nM (sheet 'Samples')

CNC1=NC(=O)/C(=C/c2ccc3ncccc3c2)S1 [RO4595949-000]
potency estimated from few doses (AAK1; compound concentrations: 100 nM and 1000 nM (sheet 'Samples'), CATDS: 6.4601129134093493E-2): 737 nM | potency estimated from few doses (CLK1; CATDS: 0.21110804330204799): 68.5 nM | potency estimated from few doses (CLK4; CATDS: 7.8220573800827503E-2): 429 nM | potency estimated from few doses (CSNK2A1;CSNK2A3; compound concentrations: 100 nM and 1000 nM (sheet 'Samples'), CATDS: 0.13596728585800399): 136 nM | potency estimated from few doses (CSNK2A2; CATDS: 0.13149975380310699): 144 nM | potency estimated from few doses (Q6ZSR9; compound concentrations: 100 nM and 1000 nM (sheet 'Samples'), CATDS: 0.14278895493122401): 125 nM

CS(=O)(=O)Cc1ccc(Nc2nccc(-c3c(-c4cccc(NC(=O)C5CCCCC5)c4)nn4ncccc34)n2)cc1 [GSK350559A]
potency estimated from few doses (RET): 1370 nM | potency estimated from few doses (RIPK3): 1130 nM | potency estimated from few doses (TNK1): 261 nM | potency estimated from few doses (YES1): 461 nM

O=C1N=C(NCC(CO)c2ccccc2)S/C1=C\c1ccc2ncccc2c1 (stereo not drawn) [RO4582641-000]
potency estimated from few doses (AAK1; compound concentrations: 100 nM and 1000 nM (sheet 'Samples'), CATDS: 0.17753366584660099): 89.4 nM | potency estimated from few doses (CLK1; CATDS: 0.190725453373879): 79.6 nM | potency estimated from few doses (CLK4; CATDS: 7.8741262727809305E-2): 590 nM | potency estimated from few doses (CSNK2A1;CSNK2A3; compound concentrations: 100 nM and 1000 nM (sheet 'Samples'), CATDS: 0.138008161076002): 140 nM | potency estimated from few doses (CSNK2A2; CATDS: 0.126393310474474): 167 nM | potency estimated from few doses (Q6ZSR9; compound concentrations: 100 nM and 1000 nM (sheet 'Samples'), CATDS: 0.16856489309537501): 97.6 nM | potency estimated from few doses (RIPK2): 565 nM

COc1cc(Nc2nccc(N3CCC(NC(=O)C4COc5ccccc5O4)C3)n2)cc(OC)c1OC (stereo not drawn) [GSK1379761A]
potency estimated from few doses (AAK1; compound concentrations: 100 nM and 1000 nM (sheet 'Samples'), CATDS: 0.26357344915845798): 1120 nM | potency estimated from few doses (Q6ZSR9; compound concentrations: 100 nM and 1000 nM (sheet 'Samples'), CATDS: 0.25714063136794202): 1170 nM

CC(C)c1cc(-c2ccc3c(N)n[nH]c3c2)nc(N)n1 [GSK2250882A]
potency estimated from few doses (AAK1; [1]): 838 nM | potency estimated from few doses (Q6ZSR9; [1]): 1370 nM

NC1=NC(=O)/C(=C/c2ccc3ncccc3c2)S1 [RO4569139-000]
potency estimated from few doses (AAK1; compound concentrations: 100 nM and 1000 nM (sheet 'Samples'), CATDS: 6.8889261451454395E-2): 1710 nM | potency estimated from few doses (CLK1; CATDS: 0.136614362929): 259 nM | potency estimated from few doses (CLK4; CATDS: 7.4487877667225894E-2): 1260 nM | potency estimated from few doses (CSNK2A1;CSNK2A3; compound concentrations: 100 nM and 1000 nM (sheet 'Samples'), CATDS: 0.13735026532766101): 256 nM | potency estimated from few doses (CSNK2A2; CATDS: 0.14765038324125301): 222 nM | potency estimated from few doses (Q6ZSR9; compound concentrations: 100 nM and 1000 nM (sheet 'Samples'), CATDS: 7.6885749429296102E-2): 1130 nM

Cc1cccc(-c2cc(-c3c[nH]nc3-c3ccccn3)ccn2)c1 [GW679395X]
potency estimated from few doses (CSNK2A1;CSNK2A3; [1]): 2120 nM | potency estimated from few doses (FYN): 1290 nM | potency estimated from few doses (LCK): 1330 nM
